These compounds were tested against Cyclin-dependent kinase 1/cyclin B1 (Homo sapiens) (UniProt P06493+P14635). Details: at 10 µM.
Sequence of Cyclin-dependent kinase 1/cyclin B1 (Homo sapiens) (P06493 whole entry, looked up): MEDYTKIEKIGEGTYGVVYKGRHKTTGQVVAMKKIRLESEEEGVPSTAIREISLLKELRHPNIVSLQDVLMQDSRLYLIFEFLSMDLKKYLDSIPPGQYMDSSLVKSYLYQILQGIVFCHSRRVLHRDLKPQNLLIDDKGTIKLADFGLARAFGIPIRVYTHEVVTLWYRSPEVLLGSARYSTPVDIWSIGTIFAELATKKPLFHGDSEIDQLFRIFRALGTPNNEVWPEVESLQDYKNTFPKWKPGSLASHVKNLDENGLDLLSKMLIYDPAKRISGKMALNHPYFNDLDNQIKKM
Sequence of Cyclin-dependent kinase 1/cyclin B1 (Homo sapiens) (P14635 whole entry, looked up): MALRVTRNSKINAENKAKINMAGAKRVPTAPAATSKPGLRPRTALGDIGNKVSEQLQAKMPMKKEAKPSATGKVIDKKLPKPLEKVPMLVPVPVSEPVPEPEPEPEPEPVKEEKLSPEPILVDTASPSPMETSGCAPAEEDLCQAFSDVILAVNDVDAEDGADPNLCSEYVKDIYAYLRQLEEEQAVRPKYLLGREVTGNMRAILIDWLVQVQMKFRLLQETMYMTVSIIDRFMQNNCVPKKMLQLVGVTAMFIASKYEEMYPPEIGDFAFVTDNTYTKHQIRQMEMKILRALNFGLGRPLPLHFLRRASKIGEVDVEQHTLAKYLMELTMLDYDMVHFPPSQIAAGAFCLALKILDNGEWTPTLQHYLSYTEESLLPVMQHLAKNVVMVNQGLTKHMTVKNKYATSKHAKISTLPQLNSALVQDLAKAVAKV
For `c1ccc(-c2n[nH]c3c2oc2ccccc23)cc1`, the residual activity was 75%. `O=C1Nc2ccc(Br)cc2/C1=C\c1cc2c([nH]1)CCCC2` was tested, and the residual activity was 110%. Compound `COc1cc2ncnc(Nc3ccc(NC(=O)c4ccccc4)cc3)c2cc1OC` has a residual activity of 101%. For `O=C1NC(=O)/C(=C\c2ccc3nccnc3c2)S1`, the residual activity was 31%. In the case of `O=C(Nc1cccc(Nc2nccc(Nc3cccc(C(F)(F)F)c3)n2)c1)C1CC1`, the residual activity is reported as 102%. In the case of `CCN(CC)CCCCN1c2ccccc2Oc2ccc(Cl)cc21`, the residual activity is reported as 96%. In the case of `N#C/C(=C(\N)Sc1ccc(N)cc1)c1ccccc1C(F)(F)F`, the residual activity is reported as 96%. With `O=C1Nc2cc(Br)ccc2/C1=C1/Nc2ccccc2/C1=N\O` the residual activity was 12%. Compound `CC#CC(=O)Nc1cc2c(Nc3ccc(F)c(Cl)c3)ncnc2cn1` has a residual activity of 94%. Work on `Nc1ccc2ncnc(NCCc3ccc(Oc4ccccc4)cc3)c2c1` yielded a residual activity of 95%. `O=C(Nc1cccc(Nc2cc(Nc3cccc(C(F)(F)F)c3)ncn2)c1)C1CC1` was tested, and the residual activity was 89%. `COc1ccc(OC)c2c(=S)c3ccccc3[nH]c12` showed a residual activity of 94%. In the case of `O=c1c2ccccc2[nH]c(=S)n1CCN1CCC(=C(c2ccc(F)cc2)c2ccc(F)cc2)CC1`, the residual activity is reported as 104%. `CN(C)CCCn1cc(C2=C(c3c[nH]c4ccccc34)C(=O)NC2=O)c2ccccc21` gave a residual activity of 40%. With `COc1cc2ncnc(Nc3ccc(O)c(Br)c3)c2cc1OC` the residual activity was 68%. Work on `Cc1cc2ncc(-c3ccccc3)nc2cc1C` yielded a residual activity of 103%. Compound `COc1ccc(C(=O)Nc2sc3c(c2C(N)=O)CCCC3)cc1OC` has a residual activity of 93%. For `CO[C@H]1C[C@@H]2CC[C@@H](C)[C@@](O)(O2)C(=O)C(=O)N2CCCC[C@H]2C(=O)O[C@H]([C@H](C)C[C@@H]2CC[C@@H](O)[C@H](OC)C2)CC(=O)[C@H](C)/C=C(\C)[C@@H](O)[C@@H](OC)C(=O)[C@H](C)C[C@H](C)/C=C/C=C/C=C/1C`, the residual activity was 108%. In the case of `CNc1cc2c(Nc3cccc(Br)c3)ncnc2cn1`, the residual activity is reported as 99%. `N#CCCc1ccc2c(c1)-c1[nH]c3ccc([N+](=O)[O-])cc3c1CC(=O)N2` was tested, and the residual activity was 0%. `C[C@@H](N)[C@H]1CC[C@H](C(=O)Nc2ccncc2)CC1` was tested, and the residual activity was 85%. In the case of `N#Cc1cnc2cnc(NCc3cccnc3)cc2c1Nc1ccc(F)c(Cl)c1`, the residual activity is reported as 8%. Compound `O=C(O)c1ccc2c3c1cccc3c(=O)n1c3ccccc3nc21` has a residual activity of 15%. `CCN(CC)C(=O)c1ccc(Nc2nc(OCC3CCCCC3)c3nc[nH]c3n2)cc1` was tested, and the residual activity was 26%. Compound `CC(C)n1cnc2/c(=N/c3cccc(Cl)c3)nc(NCCO)[nH]c21` has a residual activity of 13%. `CC(=O)O/N=C1\C(=C2\C(=O)Nc3cc(Br)ccc32)Nc2ccccc21` showed a residual activity of 34%. `CC(C)n1cnc2c(NCc3ccccc3)nc(NCCCO)nc21` showed a residual activity of 55%. Compound `CC(=O)c1ccc(N2CCOCC2)cc1O` has a residual activity of 100%. Compound `Cc1ccc(NC2=CC(=O)c3sc(C)nc3C2=O)cc1` has a residual activity of 106%.

Source: ChEMBL document CHEMBL2218924, “A broad activity screen in support of a chemogenomic map for kinase signalling research and drug discovery” (Biochem J, 2013)
